Data as given in PubChem BioAssay AID1159580 (chemical genetic matrix, 2015).
“And” between values parts separate entries of the source, which are not always exact repeats. Equal entries are not always repeated. The whole screen tested about 5,500 compounds, of which about 2,000 (36%) were called active. Not shown: some 18% with an inconclusive outcome. No stated cut-off is given here; in the data, active means normalized growth mostly below about 0.91 (no sharp cut-off); inconclusive means no clear call, values can overlap the other calls; inactive means mostly above about 0.92. The list shows a part of the results.

Experiment: chemical genetic growth profiling, strain panel (AID 1159580);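 further: tested at 20 µM; growth read once vehicle control cultures reached saturation at 30 °C; 1 = growth at the plate median or of vehicle wells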
Conditions: S. cerevisiae deletion strains, growth OD

Measured: normalized growth

COc1cc(/C=C/C(=O)O)cc(OC)c1OC
inactive: locus YAL021C, strain ccr4, stronger effect = lower value 0.979 | locus YAL026C, strain drs2, stronger effect = lower value 0.999 | locus YAL030W, strain snc1, stronger effect = lower value 0.988 | locus YBL061C, strain skt5, stronger effect = lower value 0.993 | locus YBR009C, strain hhf1, stronger effect = lower value 1.02 | locus YBR021W, strain FUR4, stronger effect = lower value 0.998 | locus YBR023C, strain chs3, stronger effect = lower value 0.993 | locus YBR171W, strain sec66, stronger effect = lower value 1 | locus YBR229C, strain ROT2, stronger effect = lower value 1.01 | locus YBR231C, strain swc5, stronger effect = lower value 0.941 | locus YBR279W, strain paf1, stronger effect = lower value 0.973 | locus YCL011C, strain gbp2, stronger effect = lower value 0.99 | locus YCL016C, strain dcc1, stronger effect = lower value 0.994 | locus YCL029C, strain bik1, stronger effect = lower value 1.01 | locus YCL061C, strain MRC1, stronger effect = lower value 1 | locus YCL069W, strain vba3, stronger effect = lower value 0.992 | locus YCR088W, strain abp1, stronger effect = lower value 0.989 | locus YDL005C, strain med2, stronger effect = lower value 0.979 | locus YDL035C, strain GPR1, stronger effect = lower value 1.01 | locus YDL040C, strain nat1, stronger effect = lower value 0.99 | locus YDL074C, strain BRE1, stronger effect = lower value 1.02 | locus YDL101C, strain DUN1, stronger effect = lower value 1.01 | locus YDL134C, strain PPH21, stronger effect = lower value 1.02 | locus YDL185W, strain tfp1, stronger effect = lower value 1.01 | locus YDL192W, strain arf1, stronger effect = lower value 1.01 | locus YDR001C, strain nth1, stronger effect = lower value 0.985 | locus YDR069C, strain doa4, stronger effect = lower value 0.991 | locus YDR101C, strain arx1, stronger effect = lower value 1.01 | locus YDR137W, strain rgp1, stronger effect = lower value 1 | locus YDR159W, strain sac3, stronger effect = lower value 0.986 | locus YDR162C, strain NBP2, stronger effect = lower value 1.03 | locus YDR195W, strain ref2 0.99 | locus YDR297W, strain sur2, stronger effect = lower value 1 | locus YDR318W, strain mcm21, stronger effect = lower value 1.01 | locus YDR334W, strain swr1, stronger effect = lower value 0.987 | locus YDR335W, strain msn5, stronger effect = lower value 0.987 | locus YDR388W, stronger effect = lower value 1.01 | locus YDR392W, strain spt3, stronger effect = lower value 0.946 | locus YDR502C, strain sam2, stronger effect = lower value 0.991 | locus YEL003W, strain gim4, stronger effect = lower value 0.994 | locus YEL037C, strain rad23, stronger effect = lower value 0.984 | locus YEL061C, strain CIN8 (second series), stronger effect = lower value 0.99 | locus YEL061C, strain CIN8, stronger effect = lower value 1.01 | locus YER015W, strain faa2, stronger effect = lower value 0.975 | locus YER016W, strain bim1, stronger effect = lower value 0.99 | locus YER110C, stronger effect = lower value 1.03 | locus YER111C, strain swi4, stronger effect = lower value 0.984 | locus YER155C, strain BEM2 (second series), stronger effect = lower value 1.01 | locus YER155C, strain BEM2, stronger effect = lower value 1.01 | locus YER167W, strain BCK2, stronger effect = lower value 1.01 | locus YFR010W, strain ubp6, stronger effect = lower value 0.988 | locus YGL078C, strain dbp3, stronger effect = lower value 1.02 | locus YGL086W, strain mad1, stronger effect = lower value 0.997 | locus YGL167C, strain pmr1, stronger effect = lower value 0.982 | locus YGL173C, strain kem1, stronger effect = lower value 0.985 | locus YGL227W, strain vid30, stronger effect = lower value 0.997 | locus YGL240W, strain doc1, stronger effect = lower value 1 | locus YGL248W, strain PDE1, stronger effect = lower value 1.02 | locus YGL253W, strain hxk2, stronger effect = lower value 0.993 | locus YGR078C, strain PAC10, stronger effect = lower value 1.01 | locus YGR135W, strain pre9, stronger effect = lower value 1.02 | locus YGR252W, strain gcn5, stronger effect = lower value 1.02 | locus YHR013C, strain ard1, stronger effect = lower value 0.967 | locus YHR027C, strain rpn1, stronger effect = lower value 1 | locus YHR030C, strain SLT2, stronger effect = lower value 1 and 1.01 | locus YHR079C, strain IRE1 (second series), stronger effect = lower value 1.03 | locus YHR079C, strain IRE1, stronger effect = lower value 1 | locus YHR094C, strain hxt1, stronger effect = lower value 1.02 | locus YHR129C, strain ARP1, stronger effect = lower value 1.01 | locus YHR142W, strain chs7, stronger effect = lower value 0.986 | locus YHR200W, strain rpn10, stronger effect = lower value 1.02 | locus YIL066C, strain RNR3, stronger effect = lower value 1.01 | locus YIL073C, strain SPO22, stronger effect = lower value 1.08 | locus YIL125W, strain kgd1, stronger effect = lower value 1.01 | locus YIR030C, strain dcg1, stronger effect = lower value 1.02 | locus YJL092W, strain hpr5, stronger effect = lower value 0.991 | locus YJL095W, strain BCK1 (second series), stronger effect = lower value 0.994 | locus YJL095W, strain BCK1, stronger effect = lower value 1.01 and 1.03 | locus YJL115W, strain asf1, stronger effect = lower value 0.976 | locus YJL129C, strain trk1, stronger effect = lower value 0.971 | locus YJL134W, strain LCB3, stronger effect = lower value 1 | locus YJL154C, strain vps35, stronger effect = lower value 0.992 | locus YJL164C, strain tpk1, stronger effect = lower value 0.987 | locus YJL166W, strain qcr8, stronger effect = lower value 0.994 | locus YJL168C, strain set2, stronger effect = lower value 1.01 | locus YJL187C, strain SWE1 (second series), stronger effect = lower value 1.01 | locus YJL187C, strain SWE1, stronger effect = lower value 0.991
